The record followed here is PMC7862700, “An all-to-all approach to the identification of sequence-specific readers for epigenetic DNA modifications on cytosine”.

What all share (assay): DAPPL (digital affinity profiling via proximity ligation, sequencing); 10 mM Tris-HCl pH 7.5, 50 mM NaCl, 1 mM DTT, 4% glycerol, room temperature, 30 min; GST-TFs on glutathione beads, 16-mer random dsDNA library, 0.1% formaldehyde crosslink after washing; high values mean tight binding
The target of one experiment is T1, FEV (Homo sapiens, UniProt Q99581 1-238).
T1 sequence: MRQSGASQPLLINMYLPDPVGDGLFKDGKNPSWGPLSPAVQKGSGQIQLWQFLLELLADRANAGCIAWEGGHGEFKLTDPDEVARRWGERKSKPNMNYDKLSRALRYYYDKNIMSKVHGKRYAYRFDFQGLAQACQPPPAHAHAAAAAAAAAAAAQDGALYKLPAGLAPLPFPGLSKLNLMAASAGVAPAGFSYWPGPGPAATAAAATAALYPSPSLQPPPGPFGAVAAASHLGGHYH
Conditions: protein: recombinant; tags: N-terminal GST; dsDNA, one strand shown. In short, it runs like this:
(§1)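 Human transcription factors carrying a GST fusion were produced in yeast, bound to glutathione beads, tagged with DNA barcodes and pooled together with a tag-only sample. Each pool was held with 200 nmole of a random double-stranded 16-mer DNA library in Tris/NaCl/DTT/glycerol buffer for 30 min at room temperature, then washed, crosslinked in 0.1% formaldehyde, proximity-ligated with BsaI/T4 ligase (1 h, 37 °C), PCR-amplified and sequenced on an Illumina NextSeq500. Binding signal is the read frequency of each hexamer for a given factor divided by its frequency in the tag-only sample.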

The target in another experiment is ETV5 (Homo sapiens, UniProt P41161 1-510). Conditions: protein: recombinant; tags: N-terminal GST; dsDNA, one strand shown. The procedure, abridged: as §1
Sequence of ETV5 (P41161 whole entry): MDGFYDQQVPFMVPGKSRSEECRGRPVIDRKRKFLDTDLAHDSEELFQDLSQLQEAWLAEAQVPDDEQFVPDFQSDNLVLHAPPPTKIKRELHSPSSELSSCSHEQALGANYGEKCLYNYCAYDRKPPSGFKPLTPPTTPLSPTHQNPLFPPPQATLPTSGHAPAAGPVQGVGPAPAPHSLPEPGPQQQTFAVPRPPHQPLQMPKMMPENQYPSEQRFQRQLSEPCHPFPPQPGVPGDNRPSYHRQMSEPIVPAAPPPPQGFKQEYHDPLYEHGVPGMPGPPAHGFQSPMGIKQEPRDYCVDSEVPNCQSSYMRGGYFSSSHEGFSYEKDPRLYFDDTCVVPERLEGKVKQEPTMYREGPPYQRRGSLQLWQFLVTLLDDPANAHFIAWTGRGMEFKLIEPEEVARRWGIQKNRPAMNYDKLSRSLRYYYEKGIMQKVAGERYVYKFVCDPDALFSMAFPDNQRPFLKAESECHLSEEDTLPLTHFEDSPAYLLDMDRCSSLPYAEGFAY
The next experiment has as its target HSF1 (Homo sapiens, UniProt Q00613 1-529). Conditions: protein: recombinant; tags: N-terminal GST; chain copies: 3; dsDNA, one strand shown. The procedure, abridged:
as §1

For the next experiment, the target named is T2, SPIC (Homo sapiens, UniProt Q8N5J4 1-248).
T2 sequence: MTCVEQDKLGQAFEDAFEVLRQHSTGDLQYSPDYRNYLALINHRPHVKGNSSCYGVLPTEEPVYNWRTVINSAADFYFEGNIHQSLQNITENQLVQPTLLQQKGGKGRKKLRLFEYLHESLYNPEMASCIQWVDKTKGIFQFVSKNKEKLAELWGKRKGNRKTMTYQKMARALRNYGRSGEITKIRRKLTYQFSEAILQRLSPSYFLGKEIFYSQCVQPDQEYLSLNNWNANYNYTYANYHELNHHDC
As to conditions: protein: recombinant; tags: N-terminal GST; dsDNA, one strand shown. In short, it runs like this: as §1

Another experiment deals with ELF4 (Homo sapiens, UniProt Q99607 1-663). As to conditions: protein: recombinant; tags: N-terminal GST; dsDNA, one strand shown. The procedure, abridged: as §1
Sequence of ELF4 (Q99607 whole entry): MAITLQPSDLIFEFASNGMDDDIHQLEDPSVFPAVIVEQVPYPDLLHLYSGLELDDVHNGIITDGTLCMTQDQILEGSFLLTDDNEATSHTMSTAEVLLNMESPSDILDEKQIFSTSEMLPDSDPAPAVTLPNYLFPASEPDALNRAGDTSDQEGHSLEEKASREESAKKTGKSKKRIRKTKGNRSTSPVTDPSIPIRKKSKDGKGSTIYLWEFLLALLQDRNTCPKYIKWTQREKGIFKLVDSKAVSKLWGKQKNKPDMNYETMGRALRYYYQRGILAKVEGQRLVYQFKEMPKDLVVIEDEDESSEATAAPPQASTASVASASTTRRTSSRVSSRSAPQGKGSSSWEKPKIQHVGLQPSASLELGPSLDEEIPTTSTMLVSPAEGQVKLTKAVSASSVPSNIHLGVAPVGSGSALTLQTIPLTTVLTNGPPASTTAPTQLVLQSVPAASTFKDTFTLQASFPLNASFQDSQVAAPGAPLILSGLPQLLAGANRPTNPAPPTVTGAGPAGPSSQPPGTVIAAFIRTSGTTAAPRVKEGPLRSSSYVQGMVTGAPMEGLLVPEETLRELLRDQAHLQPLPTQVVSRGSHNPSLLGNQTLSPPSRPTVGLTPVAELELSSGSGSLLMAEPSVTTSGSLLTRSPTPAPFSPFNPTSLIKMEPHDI
Another experiment concerns the target T3, ELK4 (Homo sapiens, UniProt P28324-2 1-405).
T3 sequence: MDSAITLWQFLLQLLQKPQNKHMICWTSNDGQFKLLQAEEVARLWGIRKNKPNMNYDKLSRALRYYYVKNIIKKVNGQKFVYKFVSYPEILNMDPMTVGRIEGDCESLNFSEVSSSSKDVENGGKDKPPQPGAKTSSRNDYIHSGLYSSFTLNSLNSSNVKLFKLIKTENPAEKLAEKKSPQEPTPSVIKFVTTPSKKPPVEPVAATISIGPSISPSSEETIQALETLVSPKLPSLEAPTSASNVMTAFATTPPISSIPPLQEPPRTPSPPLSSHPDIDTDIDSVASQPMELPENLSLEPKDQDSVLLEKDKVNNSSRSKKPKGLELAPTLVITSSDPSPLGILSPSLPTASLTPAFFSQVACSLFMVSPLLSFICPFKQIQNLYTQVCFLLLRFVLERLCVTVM
Conditions: protein: recombinant; tags: N-terminal GST; dsDNA, one strand shown. In short, it runs like this: as §1

A further experiment has as its target T4, ETV2 (Homo sapiens, UniProt O00321 1-342).
T4 sequence: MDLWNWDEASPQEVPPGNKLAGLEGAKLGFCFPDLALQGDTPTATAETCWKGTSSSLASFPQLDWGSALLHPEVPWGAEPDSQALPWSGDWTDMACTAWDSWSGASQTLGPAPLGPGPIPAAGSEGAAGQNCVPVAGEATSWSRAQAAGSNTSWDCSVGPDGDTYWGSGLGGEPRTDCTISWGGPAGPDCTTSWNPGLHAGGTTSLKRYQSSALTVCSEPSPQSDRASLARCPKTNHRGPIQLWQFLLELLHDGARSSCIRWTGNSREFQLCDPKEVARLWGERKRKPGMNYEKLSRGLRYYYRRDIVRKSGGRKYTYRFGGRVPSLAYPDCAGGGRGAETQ
Conditions: protein: recombinant; tags: N-terminal GST; dsDNA, one strand shown. In short, it runs like this:
as §1

The target in a further experiment is T5, ELF3 (Homo sapiens, UniProt P78545 1-371).
T5 sequence: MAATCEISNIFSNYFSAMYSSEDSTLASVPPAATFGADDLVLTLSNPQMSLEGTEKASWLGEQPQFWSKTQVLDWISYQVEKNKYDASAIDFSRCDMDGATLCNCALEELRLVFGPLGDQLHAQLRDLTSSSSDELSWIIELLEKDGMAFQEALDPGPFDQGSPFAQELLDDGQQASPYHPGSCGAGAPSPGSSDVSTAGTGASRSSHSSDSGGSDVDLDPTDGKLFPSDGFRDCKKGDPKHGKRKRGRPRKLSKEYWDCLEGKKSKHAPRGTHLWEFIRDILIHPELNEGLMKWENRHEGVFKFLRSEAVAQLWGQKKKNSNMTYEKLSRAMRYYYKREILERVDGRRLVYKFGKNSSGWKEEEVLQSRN
As to conditions: protein: recombinant; tags: N-terminal GST; dsDNA, one strand shown. The procedure, abridged: as §1

The target in a further experiment is CRX (Homo sapiens, UniProt O43186 1-299). As to conditions: protein: recombinant; tags: N-terminal GST; dsDNA, one strand shown. The procedure, abridged: as §1
Sequence of CRX (O43186 whole entry): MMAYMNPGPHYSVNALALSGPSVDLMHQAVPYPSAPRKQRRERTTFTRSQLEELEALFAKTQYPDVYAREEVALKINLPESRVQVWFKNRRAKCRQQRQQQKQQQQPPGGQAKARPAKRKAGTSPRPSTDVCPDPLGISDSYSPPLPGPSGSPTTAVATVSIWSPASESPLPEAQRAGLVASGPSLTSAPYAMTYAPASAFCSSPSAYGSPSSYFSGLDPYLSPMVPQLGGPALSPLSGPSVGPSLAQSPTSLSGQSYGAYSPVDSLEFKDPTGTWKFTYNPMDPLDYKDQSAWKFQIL
The next experiment deals with ETV1 (Homo sapiens, UniProt P50549 1-477). Conditions: protein: recombinant; tags: N-terminal GST; dsDNA, one strand shown. The procedure, abridged: as §1
Sequence of ETV1 (P50549 whole entry): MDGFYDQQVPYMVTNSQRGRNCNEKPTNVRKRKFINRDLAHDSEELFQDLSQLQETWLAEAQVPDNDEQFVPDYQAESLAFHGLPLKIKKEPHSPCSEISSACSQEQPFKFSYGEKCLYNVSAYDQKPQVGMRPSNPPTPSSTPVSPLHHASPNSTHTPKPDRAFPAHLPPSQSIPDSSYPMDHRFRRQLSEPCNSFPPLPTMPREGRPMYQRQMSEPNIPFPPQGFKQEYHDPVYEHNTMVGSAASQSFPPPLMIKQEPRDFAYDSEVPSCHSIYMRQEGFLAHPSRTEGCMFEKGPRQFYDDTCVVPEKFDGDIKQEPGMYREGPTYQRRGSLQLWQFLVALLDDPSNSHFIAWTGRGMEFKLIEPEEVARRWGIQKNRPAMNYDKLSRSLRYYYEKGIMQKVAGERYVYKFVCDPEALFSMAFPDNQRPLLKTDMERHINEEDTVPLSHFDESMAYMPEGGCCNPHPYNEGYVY
The next experiment deals with T6, ERF (Homo sapiens, UniProt P50548 1-548).
T6 sequence: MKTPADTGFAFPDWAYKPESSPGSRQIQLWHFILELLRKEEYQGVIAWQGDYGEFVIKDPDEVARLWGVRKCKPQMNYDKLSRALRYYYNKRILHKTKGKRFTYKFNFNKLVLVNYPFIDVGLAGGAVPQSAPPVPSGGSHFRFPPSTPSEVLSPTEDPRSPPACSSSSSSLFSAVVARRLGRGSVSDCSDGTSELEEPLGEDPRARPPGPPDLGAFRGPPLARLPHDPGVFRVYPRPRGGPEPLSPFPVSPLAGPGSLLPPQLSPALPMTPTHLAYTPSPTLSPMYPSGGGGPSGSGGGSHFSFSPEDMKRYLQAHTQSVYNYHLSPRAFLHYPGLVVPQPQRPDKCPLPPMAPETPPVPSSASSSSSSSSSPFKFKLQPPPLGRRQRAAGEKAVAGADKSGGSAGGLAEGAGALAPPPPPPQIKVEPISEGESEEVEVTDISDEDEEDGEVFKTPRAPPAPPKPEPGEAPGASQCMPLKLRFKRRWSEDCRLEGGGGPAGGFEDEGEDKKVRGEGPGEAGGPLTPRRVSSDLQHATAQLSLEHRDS
Conditions: protein: recombinant; tags: N-terminal GST; dsDNA, one strand shown. The procedure, abridged: as §1

The target of a further experiment is T7, ETV3L (Homo sapiens, UniProt Q6ZN32 1-361).
T7 sequence: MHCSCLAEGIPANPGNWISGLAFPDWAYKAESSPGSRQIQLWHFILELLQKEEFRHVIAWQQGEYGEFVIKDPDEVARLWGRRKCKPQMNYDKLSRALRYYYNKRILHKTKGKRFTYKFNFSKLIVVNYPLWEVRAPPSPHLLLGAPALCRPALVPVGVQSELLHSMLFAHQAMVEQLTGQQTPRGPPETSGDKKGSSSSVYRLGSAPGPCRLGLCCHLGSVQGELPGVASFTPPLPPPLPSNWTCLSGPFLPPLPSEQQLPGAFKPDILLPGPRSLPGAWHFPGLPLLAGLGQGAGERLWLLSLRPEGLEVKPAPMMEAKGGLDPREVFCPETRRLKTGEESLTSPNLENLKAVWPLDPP
As to conditions: protein: recombinant; tags: N-terminal GST; dsDNA, one strand shown. The procedure, abridged: as §1

For a further experiment, the target named is T8, ETS2 (Homo sapiens, UniProt P15036 1-469).
T8 sequence: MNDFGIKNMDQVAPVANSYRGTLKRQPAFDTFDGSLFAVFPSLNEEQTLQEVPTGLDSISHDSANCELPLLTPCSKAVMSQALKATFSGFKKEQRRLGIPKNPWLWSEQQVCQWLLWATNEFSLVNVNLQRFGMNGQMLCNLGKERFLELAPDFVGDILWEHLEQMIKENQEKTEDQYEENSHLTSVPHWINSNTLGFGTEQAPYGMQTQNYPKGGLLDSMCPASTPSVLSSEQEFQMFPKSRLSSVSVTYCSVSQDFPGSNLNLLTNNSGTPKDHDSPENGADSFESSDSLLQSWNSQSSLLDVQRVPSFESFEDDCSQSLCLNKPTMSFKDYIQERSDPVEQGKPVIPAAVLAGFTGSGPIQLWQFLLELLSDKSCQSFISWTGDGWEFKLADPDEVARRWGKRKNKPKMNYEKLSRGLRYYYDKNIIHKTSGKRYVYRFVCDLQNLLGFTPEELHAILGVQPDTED
As to conditions: protein: recombinant; tags: N-terminal GST; dsDNA, one strand shown. In short, it runs like this:
as §1

A further experiment has as its target T9, SPDEF (Homo sapiens, UniProt O95238 1-335).
T9 sequence: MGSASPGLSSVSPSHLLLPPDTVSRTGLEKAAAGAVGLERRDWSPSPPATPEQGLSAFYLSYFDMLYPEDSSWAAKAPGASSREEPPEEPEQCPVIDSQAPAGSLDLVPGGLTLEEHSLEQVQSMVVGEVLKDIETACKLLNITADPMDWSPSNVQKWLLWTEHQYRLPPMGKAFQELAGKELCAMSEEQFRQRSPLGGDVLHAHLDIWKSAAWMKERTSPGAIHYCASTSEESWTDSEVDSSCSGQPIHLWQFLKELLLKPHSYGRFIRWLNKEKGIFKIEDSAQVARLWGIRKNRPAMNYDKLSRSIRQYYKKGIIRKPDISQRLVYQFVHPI
Conditions: protein: recombinant; tags: N-terminal GST; dsDNA, one strand shown. In short, it runs like this: as §1

For the next experiment, the target named is T10, ETV7 (Homo sapiens, UniProt Q9Y603 1-341).
T10 sequence: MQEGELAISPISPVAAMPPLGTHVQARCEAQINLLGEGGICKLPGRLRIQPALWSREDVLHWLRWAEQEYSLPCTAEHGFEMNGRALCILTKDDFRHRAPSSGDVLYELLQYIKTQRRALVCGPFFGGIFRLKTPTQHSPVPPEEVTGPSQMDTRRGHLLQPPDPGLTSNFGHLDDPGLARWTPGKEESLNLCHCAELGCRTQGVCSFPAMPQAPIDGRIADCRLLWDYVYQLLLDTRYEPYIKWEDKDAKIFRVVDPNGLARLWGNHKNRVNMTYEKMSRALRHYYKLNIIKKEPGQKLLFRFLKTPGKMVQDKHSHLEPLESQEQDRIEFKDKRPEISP
As to conditions: protein: recombinant; tags: N-terminal GST; dsDNA, one strand shown. In short, it runs like this: as §1

Another experiment has as its target T11, ELF5 (Homo sapiens, UniProt Q9UKW6-2 1-255).
T11 sequence: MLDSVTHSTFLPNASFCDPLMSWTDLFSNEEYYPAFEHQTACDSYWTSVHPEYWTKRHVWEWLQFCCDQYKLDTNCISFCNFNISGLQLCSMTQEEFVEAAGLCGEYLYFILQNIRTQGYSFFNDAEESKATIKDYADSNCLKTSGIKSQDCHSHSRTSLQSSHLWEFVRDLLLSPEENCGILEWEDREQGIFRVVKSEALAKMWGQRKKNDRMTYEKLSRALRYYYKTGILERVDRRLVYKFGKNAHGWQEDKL
As to conditions: protein: recombinant; tags: N-terminal GST; dsDNA, one strand shown. The procedure, abridged: as §1

The target of another experiment is T12, ETV3 (Homo sapiens, UniProt P41162-2 1-143).
T12 sequence: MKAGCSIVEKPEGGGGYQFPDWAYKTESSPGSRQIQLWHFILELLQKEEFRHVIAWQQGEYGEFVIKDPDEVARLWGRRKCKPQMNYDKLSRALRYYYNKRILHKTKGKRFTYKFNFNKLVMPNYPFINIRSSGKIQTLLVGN
Conditions: protein: recombinant; tags: N-terminal GST; dsDNA, one strand shown. In short, it runs like this: as §1

Another experiment concerns the target ETV6 (Homo sapiens, UniProt P41212 1-452). As to conditions: protein: recombinant; tags: N-terminal GST; dsDNA, one strand shown. In short, it runs like this:
as §1

Sequence of ETV6 (P41212 whole entry): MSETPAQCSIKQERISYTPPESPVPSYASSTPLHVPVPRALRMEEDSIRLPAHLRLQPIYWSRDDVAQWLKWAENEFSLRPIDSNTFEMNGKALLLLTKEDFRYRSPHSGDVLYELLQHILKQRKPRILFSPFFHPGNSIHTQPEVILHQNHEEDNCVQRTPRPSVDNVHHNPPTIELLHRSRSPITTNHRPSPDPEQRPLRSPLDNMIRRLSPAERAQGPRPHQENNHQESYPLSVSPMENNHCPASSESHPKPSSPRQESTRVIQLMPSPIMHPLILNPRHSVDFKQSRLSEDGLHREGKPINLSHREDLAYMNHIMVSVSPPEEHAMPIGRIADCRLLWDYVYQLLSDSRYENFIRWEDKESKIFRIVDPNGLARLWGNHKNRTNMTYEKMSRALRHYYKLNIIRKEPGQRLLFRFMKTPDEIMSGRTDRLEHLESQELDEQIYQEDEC
Sequence of HSF1 (Q00613 whole entry): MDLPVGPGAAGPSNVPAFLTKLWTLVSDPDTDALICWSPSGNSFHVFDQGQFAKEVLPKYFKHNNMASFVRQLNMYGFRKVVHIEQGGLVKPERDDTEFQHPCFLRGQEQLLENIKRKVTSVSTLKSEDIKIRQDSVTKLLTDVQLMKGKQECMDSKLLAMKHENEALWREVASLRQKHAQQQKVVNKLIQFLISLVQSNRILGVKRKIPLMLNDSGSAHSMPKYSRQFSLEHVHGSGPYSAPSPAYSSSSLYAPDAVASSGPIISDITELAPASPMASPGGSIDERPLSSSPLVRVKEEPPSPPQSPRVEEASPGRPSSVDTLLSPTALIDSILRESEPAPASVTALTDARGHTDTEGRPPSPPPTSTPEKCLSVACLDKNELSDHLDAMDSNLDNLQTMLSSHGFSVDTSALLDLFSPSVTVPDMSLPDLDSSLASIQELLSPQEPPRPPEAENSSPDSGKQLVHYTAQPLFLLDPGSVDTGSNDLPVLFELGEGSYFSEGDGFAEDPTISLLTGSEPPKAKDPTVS

As for TATGCT, the binding signal was 1.24 fold enrichment (6-mer frequency, TF over GST control) in the experiment with FEV; 1.39 fold enrichment (6-mer frequency, TF over GST control) in the experiment with ETV5; 1.41 fold enrichment (6-mer frequency, TF over GST control) in the experiment with HSF1; 1.6 fold enrichment (6-mer frequency, TF over GST control) with SPIC; 1.31 fold enrichment (6-mer frequency, TF over GST control) with ELF4; 1.4 fold enrichment (6-mer frequency, TF over GST control) in the experiment with ELK4. Moreover, the binding signal was 1.3 fold enrichment (6-mer frequency, TF over GST control) with ETV2; 1.37 fold enrichment (6-mer frequency, TF over GST control) in the experiment with ELF3; 1.51 fold enrichment (6-mer frequency, TF over GST control) in the experiment with CRX; 1.29 fold enrichment (6-mer frequency, TF over GST control) in the experiment with ETV1; 1.18 fold enrichment (6-mer frequency, TF over GST control) with ERF; 1.45 fold enrichment (6-mer frequency, TF over GST control) with ETV3L. In addition, the binding signal was 1.29 fold enrichment (6-mer frequency, TF over GST control) with ETS2; 1.36 fold enrichment (6-mer frequency, TF over GST control) with SPDEF; 1.32 fold enrichment (6-mer frequency, TF over GST control) with ETV7; 1.29 fold enrichment (6-mer frequency, TF over GST control) in the experiment with ELF5; 1.32 fold enrichment (6-mer frequency, TF over GST control) with ETV3; 1.24 fold enrichment (6-mer frequency, TF over GST control) with ETV6.
